Results on 11 compounds are retold here after PubChem BioAssay (EPA / NIEHS).

Molecules are shown by their SMILES. Values joined by “and” are separate entries in the source; they are usually repeats but may differ in a detail not shown here. Identical values can stand only once. Inconclusive results are not listed. Active and inactive are the calls of the source. The calls were made as follows: active = hit-call score of the fitted dose curve at least 0.9, where 1 is the maximum; inconclusive = response in the unintended direction; inactive = score below 0.9.

rat Mineralocorticoid Receptor (MR), Nr3c2 (gene 25672), sequence (P22199 whole entry, looked up): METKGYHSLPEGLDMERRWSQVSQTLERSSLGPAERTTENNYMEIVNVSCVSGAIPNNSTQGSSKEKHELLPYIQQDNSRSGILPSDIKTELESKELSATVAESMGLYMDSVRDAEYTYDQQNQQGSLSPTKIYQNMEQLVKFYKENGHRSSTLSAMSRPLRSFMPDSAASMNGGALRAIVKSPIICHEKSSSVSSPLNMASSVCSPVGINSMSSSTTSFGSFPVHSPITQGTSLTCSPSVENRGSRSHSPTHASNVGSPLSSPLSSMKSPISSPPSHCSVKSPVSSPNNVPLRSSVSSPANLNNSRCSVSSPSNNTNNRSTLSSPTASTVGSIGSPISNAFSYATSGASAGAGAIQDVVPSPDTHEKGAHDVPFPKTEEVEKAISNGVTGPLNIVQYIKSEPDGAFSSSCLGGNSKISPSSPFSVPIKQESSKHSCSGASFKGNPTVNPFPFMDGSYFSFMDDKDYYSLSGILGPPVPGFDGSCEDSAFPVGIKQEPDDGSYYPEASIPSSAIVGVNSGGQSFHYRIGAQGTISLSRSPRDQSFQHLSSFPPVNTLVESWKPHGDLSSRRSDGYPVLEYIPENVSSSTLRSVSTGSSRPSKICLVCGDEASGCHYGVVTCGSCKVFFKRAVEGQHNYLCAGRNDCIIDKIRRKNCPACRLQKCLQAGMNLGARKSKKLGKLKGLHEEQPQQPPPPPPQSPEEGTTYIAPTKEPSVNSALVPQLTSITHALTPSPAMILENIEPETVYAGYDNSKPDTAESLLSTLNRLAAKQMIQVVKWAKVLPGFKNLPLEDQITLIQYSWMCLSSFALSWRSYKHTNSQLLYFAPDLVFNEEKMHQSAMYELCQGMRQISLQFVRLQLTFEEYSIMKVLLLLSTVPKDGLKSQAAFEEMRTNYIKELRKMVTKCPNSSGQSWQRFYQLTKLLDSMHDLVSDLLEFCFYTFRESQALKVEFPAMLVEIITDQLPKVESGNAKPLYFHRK

For the first assay, the target named is Androgen Receptor/SRC-1 Co-activator, AR (gene 367) (UniProt P10275). Briefly: OT_AR_ARSRC1_0960: Odyssey Thera (OT) 16-hour HEK293T Protein-Complementation Assay for Androgen Receptor/SRC-1 Co-activator (AID 2283353).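 Also: actives raise the signal above DMSO so potency reflects increased AR and SRC-1 complex.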 An outline of the steps: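 Sixteen-hour cell assay: Venus halves fused to AR and SRC-1 in HEK293T report binding. Images at 488/635 nm give an N/C ratio in the 488 nm channel over ≥400 cells, analysed as signal increase over DMSO.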
Androgen Receptor/SRC-1 Co-activator, AR (gene 367), sequence (P10275 whole entry, looked up, the tested form may be a part): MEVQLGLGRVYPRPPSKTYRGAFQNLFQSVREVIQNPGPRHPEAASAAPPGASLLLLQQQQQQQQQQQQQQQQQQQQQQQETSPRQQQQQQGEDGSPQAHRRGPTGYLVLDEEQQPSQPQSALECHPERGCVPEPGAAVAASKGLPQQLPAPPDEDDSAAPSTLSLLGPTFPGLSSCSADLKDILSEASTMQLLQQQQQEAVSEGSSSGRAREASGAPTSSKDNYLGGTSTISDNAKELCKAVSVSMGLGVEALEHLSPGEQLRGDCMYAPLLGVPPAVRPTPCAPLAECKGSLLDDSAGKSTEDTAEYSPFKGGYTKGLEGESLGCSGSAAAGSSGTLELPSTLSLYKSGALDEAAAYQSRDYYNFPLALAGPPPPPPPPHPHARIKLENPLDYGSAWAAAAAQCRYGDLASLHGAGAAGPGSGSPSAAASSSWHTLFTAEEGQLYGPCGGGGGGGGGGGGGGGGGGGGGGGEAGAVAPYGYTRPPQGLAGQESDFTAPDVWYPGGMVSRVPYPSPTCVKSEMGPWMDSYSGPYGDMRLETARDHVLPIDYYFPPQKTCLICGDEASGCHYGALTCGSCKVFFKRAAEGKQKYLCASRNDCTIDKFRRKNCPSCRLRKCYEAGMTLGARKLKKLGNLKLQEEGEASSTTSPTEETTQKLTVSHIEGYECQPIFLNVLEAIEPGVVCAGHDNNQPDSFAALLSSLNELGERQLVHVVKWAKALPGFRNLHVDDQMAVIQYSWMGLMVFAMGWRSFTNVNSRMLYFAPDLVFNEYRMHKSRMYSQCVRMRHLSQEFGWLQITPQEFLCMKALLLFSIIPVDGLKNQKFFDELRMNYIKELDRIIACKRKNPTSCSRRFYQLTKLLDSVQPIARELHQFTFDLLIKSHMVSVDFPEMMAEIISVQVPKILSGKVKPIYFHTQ
In the case of `O=C(c1ccccc1)C1CCCCC1`, the compound was called inactive. Still for that read-out and setting: the value for `CCSC(=O)N(CC(C)C)CC(C)C` was “inactive”; that for `c1ccc2[nH]c(-c3cscn3)nc2c1` was “inactive”. Still for that read-out and setting: the value for `O=C(O)C1(C(=O)Nc2ccc(Cl)cc2Cl)CC1` was “inactive”; that for `CCOC(=O)C(C)Oc1ccc(Oc2nc3ccc(Cl)cc3o2)cc1` (stereo not drawn) was “inactive”. `CSC(=O)c1cccc2nnsc12`: the AC50 was 32.5 µM (active). On the same count and under the same terms, the value for `O=C(c1ccc(O)cc1O)c1ccc(O)cc1O` was 10.2 µM (active) and 9.93 µM (active) and 10.7 µM (active).

A further assay shares this target. Briefly: OT_AR_ARSRC1_0480: Odyssey Thera (OT) 8-hour HEK293T Protein-Complementation Assay for Androgen Receptor/SRC-1 Co-activator (AID 2283354).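 Also: hits raise the complementation signal above DMSO so AC50 marks enhancers.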 An outline of the steps: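 Reconstituted split-Venus YFP signal from AR–SRC-1 interaction, read by imaging 8 h post-dose in stable HEK293T lines. The 488 nm nucleus-to-cytoplasm ratio (≥400 cells/image) was fitted upward against DMSO.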
Regarding `O=C(c1ccccc1)C1CCCCC1`, the compound was classed as inactive. Same read-out and setting: next, `CCSC(=O)N(CC(C)C)CC(C)C`: “inactive”; `c1ccc2[nH]c(-c3cscn3)nc2c1`: “inactive”; `CCCOC(=O)c1ccc(C(=O)OCCC)nc1`: “inactive”. As for `CCOC(=O)C(C)Oc1ccc(Oc2nc3ccc(Cl)cc3o2)cc1` (stereo not drawn), the compound was called inactive. As for `CSC(=O)c1cccc2nnsc12`, the AC50 is 22.4 µM (active). On to `O=C(c1ccc(O)cc1O)c1ccc(O)cc1O`, for which the AC50 is 11.1 µM (active) and 8.01 µM (active) and 9.37 µM (active).

A further assay concerns the target rat Mineralocorticoid Receptor (MR), Nr3c2 (gene 25672) (UniProt P22199). Briefly: NVS_NR_rMR: NovaScreen (NVS) Nuclear Receptor Binding Assay for rat Mineralocorticoid Receptor (MR) (AID 2283355). An outline of the steps: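 Primary HTS ran in duplicate at a single 25 uM concentration, with concentration-series follow-up for actives. Receptor source: adrenalectomized rat brain supernatant, cell-free. Radioligand displacement read by scintillation at 24 h, relative to DMSO baseline.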
Take `CCSC(=O)N(CC(C)C)CC(C)C`: the call was inactive. For the compound `CCN(Cc1c(F)cccc1Cl)c1c([N+](=O)[O-])cc(C(F)(F)F)cc1[N+](=O)[O-]`, the result was inactive.

For `COC(=O)c1ccc(I)cc1S(=O)(=O)NC(=O)Nc1nc(C)nc(OC)n1`, the result was inactive. Still for that read-out and setting: the value for `CC(C)(C)[C@@H](O)[C@@H](Cc1ccc(Cl)cc1)n1cncn1` was “inactive”.
